# Reference: the supplement of paper PMC13094657
# ± gives the standard deviation of the averaged measurements.
# Columns and labels:
# [1] = tested on: MDA-MB-231; experiment: cell viability relative to vehicle unstimulated control (fraction); higher = more viable cells; details: pre-treatment time: 18 h then 24 h IFNg/TNF
# [2] = tested on: MDA-MB-231; experiment: kynurenine production, fold change vs DMSO IFNg/TNF control; higher = more kynurenine produced (less inhibition); details: pre-treatment time: 18 h then 24 h IFNg/TNF
# Method in brief: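 Fold change over cytokine-stimulated vehicle wells on the same plate is the measure used for kynurenine production, averaged across duplicate plates in the first screening round. MDA-MB-231 cells, seeded 24 h beforehand at 7 × 10^4/well in 96-well plates, were pre-treated 18 h with each natural product in 0.1% DMSO and stimulated 24 h at 37°C with IFNγ (1 U/ml) and TNF (6.25 ng/ml). Supernatants were read at 492 nm following trichloroacetic acid and p-dimethylaminobenzaldehyde treatment, against 0–100 μM standards.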
# 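Wherever cell viability relative to vehicle unstimulated control is given: viability of the cells left after supernatant collection, read with Deep Blue dye added for 4 h, as absorbance at 570 nm minus 600 nm.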
Structure (SMILES),cell viability [1],kynurenine production [2]
COC(=O)C1=CO[C@@H](O[C@@H]2O[C@H](CO)[C@@H](O)[C@H](O)[C@H]2O)[C@@H]2C(CO)=CC[C@H]12 [Geniposide] (compound dose: 10 uM),0.947 ± 0.031,0.939 ± 0.023
C=C1C(=O)O[C@H]2C1CC[C@@](C)(O)C13C=CC(C)(C21)C1(C3)C(=O)O[C@@H]2C3C(C)=CCC3[C@](C)(O)[C@H](OC(C)=O)CC21 (stereo partly drawn) [Handelin] (compound dose: 10 uM),0.83 ± 0.29,0.709 ± 0.3
O=c1c(O)c(-c2ccc(O)c(O)c2)oc2cc(O)cc(O)c12 [Quercetin] (compound dose: 10 uM),0.974 ± 0.095,0.738 ± 0.2
C=C(C)[C@@H]1CC=C(C)CC1 [(-)-Limonene] (compound dose: 10 uM),1.1 ± 0.035,0.935 ± 0.21
C=C1C[C@@]23CC[C@H]4[C@@](C)(CCC[C@@]4(C)C(=O)O[C@@H]4O[C@H](CO)[C@@H](O)[C@H](O[C@@H]5O[C@H](CO)[C@@H](O)[C@H](O)[C@H]5O)[C@H]4O[C@@H]4O[C@H](CO)[C@@H](O)[C@H](O)[C@H]4O)[C@@H]2CC[C@]1(O[C@@H]1O[C@H](CO)[C@@H](O)[C@H](O[C@@H]2O[C@H](CO)[C@@H](O)[C@H](O)[C@H]2O)[C@H]1O[C@@H]1O[C@H](CO)[C@@H](O)[C@H](O)[C@H]1O)C3 [Rebaudioside M] (compound dose: 10 uM),0.939 ± 0.012,0.742 ± 0.12
C=C1C(=O)O[C@@H]2[C@H]3C(C)=CC[C@@]34O[C@@]4(C)CC[C@@H]12 [Arglabin] (compound dose: 10 uM),1.01 ± 0.041,0.822 ± 0.039
C[C@H]1[C@H](OC(=O)CCC(=O)O)O[C@@H]2O[C@@]3(C)CC[C@H]4[C@H](C)CC[C@@H]1[C@@]24OO3 [Artesunate] (compound dose: 10 uM),0.909 ± 0.13,0.421 ± 0.04
C=C(C)[C@H]1CC=C(C)C(=O)C1 [D(+)-carvone] (compound dose: 10 uM),1 ± 0.026,0.864 ± 0.022
CC(C)=CCC[C@](C)(O)[C@@H]1CC=C(C)CC1 [Levomenol] (compound dose: 10 uM),0.676 ± 0.54,1.16 ± 0.056
C/C1=C\CCC2=C[C@@H](OC2=O)c2c(C)coc2C1 [Linderalactone] (compound dose: 10 uM),0.998,0.815 ± 0.018
COc1ccc(-c2coc3cc(O)ccc3c2=O)cc1 [Formononetin] (compound dose: 10 uM),0.988 ± 0.032,0.873 ± 0.0092
CC(C)=CCC[C@@H](C)CCO [(R)-Citronellol] (compound dose: 10 uM),1.029 ± 0.0012,0.824 ± 0.11
COc1ccc(SC)cc1 [4-methoxythioanisole] (compound dose: 10 uM),0.965 ± 0.057,0.973 ± 0.12
CC1(C)CC[C@]2(C(=O)O)CC[C@]3(C)C(=CC[C@@H]4[C@@]5(C)CC[C@H](O[C@@H]6O[C@H](C(=O)O)[C@@H](O)[C@H](O)[C@H]6O)C(C)(C)[C@@H]5CC[C@]43C)[C@@H]2C1 [Calenduloside E] (compound dose: 10 uM),1.07 ± 0.054,0.962 ± 0.087
CC1=CCC(O)(C(C)C)CC1 (stereo not drawn) [Terpineol] (compound dose: 10 uM),0.969 ± 0.087,0.885 ± 0.087
O=c1ccoc2cc(O)cc(O)c12 [5.7-dihydroxychromone] (compound dose: 10 uM),0.9229 ± 0.0012,0.868 ± 0.023
COc1ccc2c(c1O)C(Cc1ccc(O)cc1)[N+](C)(C)CC2 (stereo not drawn) [Oblongine] (compound dose: 10 uM),0.969 ± 0.037,1.03 ± 0.071
CC1OC(OC2C(CO)OC(OCC3OC(OC(=O)C45CCC(C)(C)CC4C4=CCC6C7(C)CCC(OC8OCC(O)C(O)C8O)C(C)(CO)C7CCC6(C)C4(C)CC5)C(O)C(O)C3O)C(O)C2O)C(O)C(O)C1O (stereo not drawn) [Hederacoside D] (compound dose: 10 uM),0.923 ± 0.067,0.851 ± 0.16
C=C(C)[C@@H]1CC=C(C)C(=O)C1 [L(-)-carvone] (compound dose: 10 uM),0.965 ± 0.069,0.974 ± 0.049
CC(C)c1cccc(=O)c(O)c1 [Hinokitiol] (compound dose: 10 uM),0.9746 ± 0.0011,0.423 ± 0.025

Structure (SMILES),cell viability [1],kynurenine production [2]
C[C@@H]1CC[C@]2(C(=O)O[C@@H]3O[C@H](CO)[C@@H](O)[C@H](O)[C@H]3O)CC[C@]3(C)C(=CC[C@@H]4[C@@]5(C)CC[C@H](O[C@@H]6OC[C@H](O)[C@H](O)[C@H]6O)C(C)(C)[C@@H]5CC[C@]43C)[C@@H]2[C@]1(C)O [Ziyuglycoside I] (compound dose: 10 uM),0.947 ± 0.068,0.804 ± 0.19
C=C1C[C@@]23CC[C@H]4[C@@](C)(CCC[C@@]4(C)C(=O)O[C@@H]4O[C@H](CO)[C@@H](O)[C@H](O)[C@H]4O)[C@@H]2CC[C@]1(O[C@@H]1O[C@H](CO)[C@@H](O)[C@H](O)[C@H]1O)C3 [Rubusoside] (compound dose: 10 uM),1.07 ± 0.02,0.88 ± 0.065
COC(=O)C1=CO[C@@H](O[C@@H]2O[C@H](CO)[C@@H](O)[C@H](O)[C@H]2O)[C@H]2[C@@H]1[C@H](O)C[C@]2(C)O [Shanzhiside methyl ester] (compound dose: 10 uM),1.007 ± 0.0034,0.998 ± 0.16
COc1ccc(-c2cc(=O)c3c(O)c(OC)c(O[C@@H]4O[C@H](CO[C@@H]5O[C@@H](C)[C@H](O)[C@@H](O)[C@H]5O)[C@@H](O)[C@H](O)[C@H]4O)cc3o2)cc1 [Pectolinarin] (compound dose: 10 uM),0.833 ± 0.26,0.907 ± 0.2
O[C@@H]1[C@@H](O)[C@@H](OC/C=C/c2ccccc2)O[C@H](CO[C@@H]2OC[C@H](O)[C@H](O)[C@H]2O)[C@H]1O [Rosavin] (compound dose: 10 uM),1.003 ± 0.0045,0.882 ± 0.2
C[C@@]12CC[C@@H]3[C@@](CC[C@H]4[C@@]3(C)CCC[C@@]4(C)C(=O)O)(CC1=O)C2 [Isosteviol] (compound dose: 10 uM),1.02 ± 0.084,0.998 ± 0.055
CC(=O)O[C@]12CCC(C(=O)O)=CC[C@]13CC[C@H]2[C@@](C)(/C=C/C=C(\C)C(=O)O)OC3=O [Pseudolaric Acid C2] (compound dose: 10 uM),1.017 ± 0.0098,0.728 ± 0.017
CC1=C[C@H]2[C@@H](CC1)[C@H](C)CC[C@H]2[C@@H](C)C(=O)O [Dihydroartemisinic acid] (compound dose: 10 uM),1.107 ± 0.0025,0.998 ± 0.035
CC(=O)O[C@H]1CC/C(C)=C/CC/C(C)=C/C[C@]2(C(C)C)CC[C@@]1(C)O2 [Incensole Acetate] (compound dose: 10 uM),1.11 ± 0.01,0.941 ± 0.18
C[C@H]1O[C@@H](O[C@H]2CC[C@@]3(C)[C@@H](CC[C@]4(C)[C@@H]3C=C[C@]35OC[C@@]6(CCC(C)(C)C[C@H]63)[C@@H](O)C[C@]54C)[C@]2(C)CO)[C@H](O)[C@@H](O[C@@H]2O[C@H](CO)[C@@H](O)[C@H](O)[C@H]2O)[C@H]1O [Saikosaponin A] (compound dose: 10 uM),1.015 ± 0.0091,0.824 ± 0.1
CC(C)=CCC[C@](C)(O[C@@H]1O[C@H](CO)[C@@H](O)[C@H](O)[C@H]1O)[C@H]1CC[C@]2(C)[C@@H]1[C@H](O)C[C@@H]1[C@@]3(C)CC[C@H](O)C(C)(C)[C@@H]3CC[C@]12C [Ginsenoside C-K] (compound dose: 10 uM),0.969 ± 0.016,0.912 ± 0.14
O=c1c(O)c(-c2ccc(O)cc2)oc2cc(O)cc(O)c12 [Kaempferol] (compound dose: 10 uM),0.969 ± 0.079,0.672 ± 0.023
CC(C)=CCC[C@](C)(O[C@@H]1O[C@H](CO[C@@H]2OC[C@@H](O)[C@H](O)[C@H]2O)[C@@H](O)[C@H](O)[C@H]1O)[C@H]1CC[C@]2(C)[C@@H]1[C@H](O)C[C@@H]1[C@@]3(C)CC[C@H](O[C@@H]4O[C@H](CO)[C@@H](O)[C@H](O)[C@H]4O[C@@H]4O[C@H](CO)[C@@H](O)[C@H](O)[C@H]4O)C(C)(C)[C@@H]3CC[C@]12C [Ginsenoside Rb3] (compound dose: 10 uM),1.01 ± 0.015,0.73 ± 0.19
"CCCCC/C=C/C=C/C(=O)O[C@H]1C(C)=C[C@]23C(=O)[C@@H](C=C(CO)[C@@H](O)[C@]12O)[C@H]1[C@@H](C[C@H]3C)C1(C)C [3-O-(2'E,4'EDecadienoyl)ingenol] (compound dose: 10 uM)",0.9682 ± 0.0024,0.812 ± 0.086
COC(=O)C1=CO[C@@H](O[C@@H]2O[C@H](CO)[C@@H](O)[C@H](O)[C@H]2O)[C@@H]2[C@H](C)O[C@@H](O)C[C@H]12 [Morroniside] (compound dose: 10 uM),1.015 ± 0.0011,1.22 ± 0.21
C[C@]1(OC(=O)/C=C/c2ccccc2)C[C@@H](O)[C@]2(O)C=CO[C@@H](O[C@@H]3O[C@H](CO)[C@@H](O)[C@H](O)[C@H]3O)[C@@H]21 [Harpagoside] (compound dose: 10 uM),0.987 ± 0.013,0.91 ± 0.17
"CC1CCC(C(C)C)C(O)C1 (single isomer, unassigned; (-)) [(-)-Menthol] (compound dose: 10 uM)",0.899 ± 0.076,0.988 ± 0.27
C[C@@]12C[C@@]3(O)O[C@@H](O1)[C@]1(COC(=O)c4ccccc4)[C@@H]3C[C@]12O[C@@H]1O[C@H](COC(=O)c2ccccc2)[C@@H](O)[C@H](O)[C@H]1O [Benzoylpaeoniflorin] (compound dose: 10 uM),0.956 ± 0.034,0.893 ± 0.11
CC(CCC(OC1OC(CO)C(O)C(O)C1OC1OC(CO)C(O)C(O)C1O)C(C)(C)O)C1CCC2(C)C3CC=C4C(CCC(O)C4(C)C)C3(C)C(O)CC12C (stereo not drawn) [Mogroside II-A] (compound dose: 10 uM),1.05 ± 0.069,0.693 ± 0.08
